# This is a sample that favours compounds with a hit; in the whole collection about 1.2% have one here.
# PfHsp40 rescue: compounds rescuing yeast from Plasmodium falciparum HSP40 toxicity | growth rescue, % at 12.5 µM | hit rate 0.68% among 340,000 | S. cerevisiae expressing PfHsp40, growth rescue, ATP luminescence | AID 504582; in the data active means growth rescue above about 28%, passing the limit was not always enough; inconclusive means no clear call, values can overlap the other calls;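 further: yeast W303a lacking pdr1 and pdr3 grown in galactose medium; growth measured after three days at 30 °C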
# ugtP null kill: compounds lethal to S. aureus RN4220 ugtP deletion mutant; hit rate 0.54% among 330,000; growth inhibition, % (test concentration not listed); OD600 growth, 16 h; in the data active means growth inhibition above about 68%
# Sa RN4220 lethal: S. aureus RN4220 growth inhibition; OD600, 16 h; inhibition, % (test concentration not listed); hit rate 0.33% among 330,000; AID 1259311; in the data active means inhibition above about 85%
# Vc quorum ag-1: inducers of Vibrio cholerae quorum light production without autoinducers; hit rate 0.16% among 350,000; AID 588436; activation, % at 18.7 µM; V. cholerae BH1578 lux reporter, luminescence, 6 h; in the data active means activation mostly above about 9.7%, no sharp cut-off; inconclusive means no clear call, values can overlap the other calls; inactive means mostly below about 3.7%
# Mtb bLac sens: beta-lactam sensitization of Mtb H37Rv; M. tuberculosis H37Rv growth with meropenem, percent inhibition; inhibition, % at 25 µM; hit rate 0.27% among 330,000;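 further: growth measured after seven days incubation then overnight dye step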
# Vc quorum ag-2: induces V. cholerae light production without autoinducers. shares compounds with Vc quorum ag-1. 620 tested, under 10 active. activation, % at 50 µM. V. cholerae BH1578 lux reporter, luminescence, 6 h. AID 602243
# HeLa tox: cytotoxicity in HeLa cells at 24 hours; HeLa viability, CellTiter-Glo ATP luminescence; activity change, negative = cytotoxicity, % at 35 µM; 25 tested, under 10 active; AID 624140; shares compounds with Vc quorum ag-1;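 active means signal drop with fitted half-maximal concentration at or below twice the highest valid dose; inconclusive means flat curve with 30 to 70% loss, or poor fit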
# Numbers stand for hits; i = inactive; ? = inconclusive; nt = no result given; + = active, no number. Unless noted, how the calls were made is not given here.
SMILES,PfHsp40 rescue,ugtP null kill,Sa RN4220 lethal,Vc quorum ag-1,Mtb bLac sens,Vc quorum ag-2,others
CCCCNC(=O)CN(c1cccc(Br)c1)S(C)(=O)=O,i,i,i,32.1,i,i,
COc1ccc(CNC(=O)c2ccc(Cl)c(S(=O)(=O)N3CCOCC3)c2)cc1OC,i,i,i,57.1,i,i,
Cc1ccc(OCCNC(=O)c2cccc(C)c2)cc1,i,i,i,+,i,i,HeLa tox=i
Cc1nc2ccccc2c(=O)n1N=C/C=C/c1ccccc1,nt,i,i,nt,nt,nt,
CCn1c(SCC(=O)OC2CCCCC2)nnc1-c1ccncc1,i,i,i,16.7,i,i,
CCC(=O)N(CC)c1nc(-c2cc(OC)ccc2OC)cs1,i,i,i,15.4,i,i,
CCOc1ccc(CNC(=O)c2ccco2)cc1,i,i,i,60.4,i,i,
CCOC(=O)CNc1c(-c2ccc(Cl)cc2)nc2cnccn12,i,i,i,25.0,i,i,
COc1cc(N=Nc2ccccc2C(=O)O)ccc1O,i,i,i,i,i,nt,
O=C(Cc1ccc2c(c1)CCCC2)Nc1ccccc1Br,i,i,i,427.2,i,i,
COc1ccc(C(C)=NNC(=O)C(c2ccncc2)N2CCOCC2)cc1 (stereo unspecified),nt,i,i,nt,nt,nt,
O=C(NCCOc1ccc(Cl)cc1)c1ccco1,i,i,i,425.0,i,i,
CCc1ccc(OCCNC(=O)c2ccco2)cc1,i,i,i,nt,?,i,
NCCNC(=O)c1c(O)c2cccc3c2n(c1=O)CCC3,i,i,i,i,i,nt,
CCn1cc(C(=O)O)c(=O)c2cc(F)c(N3CCN(S(=O)(=O)c4ccc(Br)cc4)CC3)cc21,nt,nt,nt,nt,i,nt,
CC(C)c1ccc(OCC(=O)NNC(=S)NC(=O)c2ccco2)c(Br)c1,i,i,i,nt,i,nt,
COc1ccc(Cc2nn[nH]n2)cc1,i,i,i,7.6,i,i,
COc1cc(NC(=O)Nc2cccc(Cl)c2)c(OC)cc1NC(=O)CN1CCCCC1,i,i,i,i,i,i,
CC(=O)N1CCC(=O)N(C(C)C)c2ccccc21,i,i,i,25.0,i,i,
Cc1ccc(C=NNC(=O)CNC(=O)C23CC4CC(CC(C4)C2)C3)o1,nt,i,i,nt,nt,nt,
O=C(Nc1ccc(S(=O)(=O)N2CCCC2)cc1)c1ccccc1,i,i,i,i,i,nt,
COC(=O)C(=Nc1ccccc1)/C(C(=O)C(=O)N(C)c1ccccc1)=C(/O)c1ccc(Cl)cc1,nt,i,i,nt,nt,nt,
COc1cccc(CN(C)C(=O)CSC(C)C(=O)Nc2cc(C)on2)c1OC (stereo unspecified),i,i,i,i,i,i,
CN(CC(=O)Nc1c(Cl)cccc1Cl)C(=O)c1n[nH]c2ccccc12,i,i,i,i,i,i,
N#CC(=NNc1ccc(S(=O)(=O)N2CCOCC2)cc1)C(N)=S,nt,i,i,nt,nt,nt,
SMILES,PfHsp40 rescue,ugtP null kill,Sa RN4220 lethal,Vc quorum ag-1,Mtb bLac sens,Vc quorum ag-2,others
COc1ccc(S(=O)(=O)Cc2ccc(C(=O)N3CCN(c4cccc(C)c4C)CC3)o2)cc1,i,i,i,i,i,nt,
COc1ccc(Cl)cc1NC(=O)CN1CCc2ccccc2C1,i,i,i,106.7,i,i,
Cc1ccc(C(C)NC(=S)NC2CCCCC2)cc1C (stereo unspecified),i,nt,nt,i,i,nt,
COc1ccc(NCC(=O)NN=C2CCCC(C)C2)cc1 (stereo unspecified),nt,i,i,nt,nt,nt,
COc1ccc(NC(=O)N(C)CC2Oc3ccc(NS(=O)(=O)c4cccs4)cc3C(=O)N(C(C)CO)CC2C)cc1 (stereo unspecified),nt,i,i,nt,nt,nt,
CN1CCN(C(=O)C2=CC(C3CC3)CC(OCc3ccc(CO)cc3)O2)CC1 (stereo unspecified),nt,i,i,nt,nt,nt,
CCOC(=O)C1CCN(C(=O)Nc2ccc3c(c2)nc(C)n3C)CC1,i,i,i,?,i,i,
Cc1ccc(OCCNC(=O)c2ccco2)cc1C,i,i,i,+,i,i,
C#CCOCCOCCOCCNc1nc(N2CCN(C(=O)C(CCC(=O)O)n3cc(C(N)CO)nn3)CC2)nc(N2CCN(C(=O)C(CCC(=O)O)n3cc(C(N)C(C)CC)nn3)CC2)n1 (stereo unspecified),nt,i,i,nt,nt,nt,
Cc1nc2ccccc2c(=O)n1N=Cc1ccco1,nt,i,i,nt,nt,nt,
COc1ccc(C(=O)COC(=O)CNC(=O)c2ccc(Cl)cc2Cl)c(OC)c1,i,i,i,i,i,i,
